Screen size: about 53,000 compounds; about 900 (1.7%) showed an effect of 50% or more. Many of the other results were omitted from the sample, so strong results are more common in it than they were.

The subject of the experiment is Mycobacterium tuberculosis. Kind of experiment: Cornell - Phenotypic assay to identify agents that inhibit growth of Mycobacterium tuberculosis. The experiment is classed as functional. The following applies: 10 mM as filed; unlikely as a test dose. Set-up: scale not given: direction of the effect not stated beside the values.
With `Cc1ccc(S(=O)(=O)NC(=O)c2c(C)noc2C(C)C)cc1C`, the “Percent Effect” value is given as 26.09%.
On to `O=C(NCCc1c[nH]c2ccc(F)cc12)C1(n2cnnn2)CCCCC1`, for which the “Percent Effect” value is recorded as 65.5%.
To `CC(C)NC(=O)Nc1ccc2c(c1)ncn2CC(=O)NCCN(C)C` belongs -20.24%; to `Cc1cnn(C2CN(Cc3nc(-c4ccccc4C)no3)C2)c1`, -13.18%; to `CCOc1ccccc1CCNC(=O)NCC(O)c1ccsc1` (stereo not given), 26.35%.
To `CCOCC(=O)Nc1ccc(N2CCSCC2)cc1C` belongs 35.44%.
To `COc1ncccc1CNCc1c(C(C)C)nn(C)c1OC` belongs 20.17%; to `CCNC(=O)c1ccc(NC(=O)N(C)Cc2cccn2C)c(C)c1`, 26.39%; to `CCN(CC)C(=O)CN1CCC2(C=Cc3cc(Cl)c(C)cc3O2)CC1`, 52.2%.
As for `CC(Oc1ccccc1C(F)(F)F)C(=O)NS(=O)(=O)C(C)C` (stereo not given), the “Percent Effect” value was determined as 54.22%.
To `Cc1cnc(N2C(=O)CSC2c2ccccc2)s1` (stereo not given) belongs 7.465%.
Consider `CC(=O)c1ccn(CC(=O)Nc2nn(CC3CC3)c3ccccc23)n1`, for which the “Percent Effect” value is given as 23.92%.
Consider `CC(O)CNC(=O)c1nc(Cc2c(Cl)cccc2Cl)no1` (stereo not given), for which the “Percent Effect” value was 19.28%.
As for `N#Cc1nccnc1N1CCC(COCc2ccccc2)C1` (stereo not given), the “Percent Effect” value is 4.332%.
Then `c1cnc(Nc2ccc(C3CCCCN3Cc3ccncc3)cn2)nc1` (stereo not given), with 63.94%.
Consider `CCCc1cc(=O)n(CC(=O)NCCOC)c(-n2nc(C)cc2C)n1`, for which the “Percent Effect” value came to 61.91%.
With `CCCN1C[C@H]2CC[C@@H]1CN(Cc1cccc(-n3cccn3)c1)C2`, the “Percent Effect” value was 9.471%.
Then `CCOCC(=O)N1CCCn2c(CN3CCOCC3)nnc2C1`, with 18.04%; and `O=C(c1cc(COc2ccc3c(c2)OCO3)[nH]n1)N1CCCCO1`, with 15.85%; and `Cc1cccc(-c2noc(C)c2C(=O)NC2CCCOC2)c1.O=C(O)CC(O)(CC(=O)O)C(=O)O` (stereo not given), with 20.12%.
Then `Cc1nc(C)n(CC2CCCN(c3ncnc4sccc34)C2)n1` (stereo not given), with -6.342%; and `COc1ccccc1NC(=O)CC(C)NCCc1sc(C)nc1C` (stereo not given), with 109.1%.
Then `CCS(=O)(=O)Nc1ccc(C(=O)NCCCN2CCCC2)cc1`, with -15.51%; and `CCN1CCCC(CNC(=O)C2(c3cc(C)cc(C)c3)CCC2)C1` (stereo not given), with -9.012%; and `Cc1ncc2c(n1)CN(Cc1nc(-c3cccs3)no1)CC2`, with -6.861%.
Turning to `Cc1ncc2c(n1)CN(CC(=O)Nc1cccnc1)CC2`, the “Percent Effect” value came out at -17.74%.
Then `CCN(CC1CCCO1)C(=O)Nc1cccc(N2CCOCC2)c1` (stereo not given), with 5.45%; and `O=C1NCc2ccc(NC(=O)C3CCCN3c3nccs3)cc21` (stereo not given), with 10.34%.
In the case of `COc1cccc2c1OCC(CNc1cc(N)nc(SC)n1)C2` (stereo not given), the “Percent Effect” value is 106%.
As to `COc1cc(C(=O)NS(=O)(=O)c2cc(Cl)sc2Cl)ccc1OC(F)F`, the “Percent Effect” value is listed as 83.5%.
Then `NCc1ccccc1Sc1ccc(O)cc1.O=C(O)/C=C\C(=O)O`, with 11.62%; and `COCc1cc(CNCc2c(C)n(CC(C)C)c3ccccc23)n[nH]1`, with 48.01%.
`CC(C)NC(=O)[C@@H](NC(=O)N1CCN(c2ccc(Cl)cc2)CC1)C(C)C`: the “Percent Effect” value came out at 70.57%.
To `Cn1cnc(CN2Cc3nccn3CC2c2ccccc2)c1` (stereo not given) belongs 25.78%; to `CCNC(=O)N1CCc2ccc(NC(=O)C(C)c3ccsc3)cc21` (stereo not given), -7.199%; to `CCNC(=O)[C@@H]1C[C@H](NC(=O)Cn2ccnc2)CN1Cc1ccsc1`, 104.2%.
`CC(C)Nc1nc(N2CCCC2)nc2c1CN(c1ncc(F)cn1)CC2`: the “Percent Effect” value came out at 82.11%.
Then `CC(C)c1cc(CN(C)C(=O)CN2CCNC2=O)no1`, with -1.518%.
To `Cc1nn2c(NC(=O)CSc3nccn3C)csc2nc1=O` belongs -11.03%; to `Cl.Fc1ccc(F)c(CN2CCC(c3cc4ncccc4cn3)CC2)c1`, 106.2%; to `Cc1nn(CC(C)C)c(N(C)C)c1CNCc1ccccc1CO`, 17.46%.
Take `COCc1cccc(CNc2cnn(C(C)(C)C)c(=O)c2Cl)c1`: the “Percent Effect” value is 17.4%.
To `O=C(NCc1ccccc1)NCc1nc(-c2ccncc2)n[nH]1` belongs 13.27%.
Then `c1ccc(C2CCN(c3cncc(-n4cccn4)n3)CC2)cc1`, with 25.96%; and `N#CC1COCCN1C(=O)c1ccc2[nH]ccc2c1` (stereo not given), with 10.98%; and `COc1ccc(C)cc1NC(=O)Nc1cnc(O)nc1O`, with 28.36%.
In the case of `CC(NC(=O)N1CCNC(=O)CC1)c1ccc(OC(F)F)cc1` (stereo not given), the “Percent Effect” value was found to be -26.09%.
`COc1ccc(C2CN(c3nc(C)cc(C)n3)CCN2C(C)=O)cc1` (stereo not given): the “Percent Effect” value amounted to 37.66%.
Then `CCN(CC)CCn1c(=O)oc2ccccc21.Cl`, with 61.39%; and `Cn1cc(C(=O)N2CCO[C@@H]3CN(C4CCC4)C[C@@H]3C2)cn1`, with 3.925%; and `COC(=O)c1cnc(C(=O)N(c2ccc(OC)c(F)c2)C(C)C)cn1`, with 77.94%.
Then `CC(C)c1ccc(CN2CCN(C(=O)c3cc(C4CC4)[nH]n3)CC2)cc1`, with -22.19%; and `O=C(CSC1CCc2ccccc2NC1=O)NCCc1ccc(O)cc1` (stereo not given), with -13.35%.
Then `CCc1c(O)n(C(C)CC)c(SCC(=O)c2ccccc2)nc1=O` (stereo not given), with 28.35%; and `COc1ccc(OC(F)F)c(NCC(=O)NCC(=O)N2CCCC2)c1`, with 14.52%.
As to `CN(C)CCCNCCC(Cc1ccccc1)C1CCOC(C)(C)C1.O=C(O)C(=O)O` (stereo not given), the “Percent Effect” value is 18.5%.
As to `Cc1nc(C)c(C(=O)N2CCc3ccc(F)cc3C2C)o1` (stereo not given), the “Percent Effect” value is 37.91%.
To `Cn1cccc1C(O)CNS(=O)(=O)Cc1ccccc1` (stereo not given) belongs -41.72%.
Then `CN(C)c1nc2n(c(=O)n1)CCN2C(=O)Nc1ccc(Cl)c(Cl)c1`, with 104.9%.
Then `CCc1cc(NC(=O)C(c2cccc(F)c2)N2CCOCC2)[nH]n1` (stereo not given), with -14.2%; and `CN(Cc1cccs1)C1CCC[C@@H]2CN(C(=O)c3cccn3C)C[C@H]12` (stereo not given in full), with 28.44%.
For the compound `Cc1nc(Nc2cnccn2)cc(C2CCCN(C(C)C)C2)n1` (stereo not given), the “Percent Effect” value was -5.253%.
To `c1cc(CN2CCC(Cc3noc(C4CC4)n3)CC2)c2c(c1)OCO2` belongs 11.43%; to `CNC(=O)[C@@H]1CN(C(=O)C(C)C)C[C@H]1c1ccnc(N2CCCC2)n1.Cl`, 37.07%; to `Cc1cc(C)n(C2CN(CC(=O)N(C)Cc3ccco3)C2)n1`, -1.246%.
Then `O=C(c1cc(C2CC2)n[nH]1)N1C[C@H]2CC[C@](O)(c3ccccc3F)[C@H]2C1`, with 50.52%; and `COc1ccccc1N1CCC(CNCc2ccc(C#N)cc2)C1` (stereo not given), with 28.32%.
Then `CC(C)N(C)Cc1n[nH]c2c1CCN(C(=O)c1ccc[nH]1)C2.O=C(O)C(F)(F)F`, with -20.42%; and `CCNc1nnc(CCn2nc(C)c(Br)c2C)s1`, with 29.93%.
For the compound `CCc1c(C(=O)Nc2ccc(F)c(C(=O)NC)c2)cnn1CC(C)C`, the “Percent Effect” value stood at 23.68%.

For the origin of these results see ChEMBL document CHEMBL3988442, “University of Dundee, Small-Polar-MMV Screening Library” (2021).
